A short description of experiment [1]: Primary qHTS for inhibitors of nuclear receptor binding SET domain protein 2 (NSD2) in an isogenic RCH-ACV NSD2 p.E1099K mutant (9B) (AID 1645876). Particulars: RCH-ACV NSD2 E1099K (9B) viability, CellTiter-Glo, 72 h; series mostly up to 44.9 µM.
A short description of experiment [2]: Primary qHTS for inhibitors of nuclear receptor binding SET domain protein 2 (NSD2) in an RCH-ACV wild type WT cells (2C) (AID 1645877). Particulars: RCH-ACV (leukaemia line) NSD2 WT (2C) viability, CellTiter-Glo, 72 h; series mostly up to 44.9 µM. (In qHTS, concentration-response curves come from the screen itself.)

“And” between values parts separate entries of the source, which are not always exact repeats. Equal values may be shown once. Records with an inconclusive call do not appear. Values without a mark were called inactive. The source made the active and inactive calls. Calls come from the whole dose curve; as a rule, active = well fitted curve in the direction sought with a large enough effect; inconclusive = small, poorly fitted or top-dose-only effect, or another doubt; inactive = no such curve, though single readings can be large; an effect the other way counts as inactive or inconclusive.
% is set by controls: 0 for no effect and ±100 for the full control effect; potency is the fitted concentration of half-maximal effect.
Note: nearly all actives have a fitted effect of over 70% in size.

For `Cc1ncc([N+](=O)[O-])n1CC(O)CN1CCOCC1` (stereo unspecified), the Potency entry in experiment [1] and in experiment [2] was “inactive” each time.

`C=C1CCC2C(C)(C)CC(=O)CC2(C)C1CCC(C)CCOC(C)=O` (stereo unspecified): the Potency entry in experiment [1] and in experiment [2] was “inactive” in each case.

Consider `Cc1c(N2C(=O)c3ccc(C(=O)O)cc3C2=O)c(=O)n(-c2ccccc2)n1C`, for which the Potency entry in experiment [1] and in experiment [2] was “inactive” in each case.

As to `C=CC1(C)CC(O)C2(CCC3C(C)(C(=O)O)CCCC3(C)C2=O)C1` (stereo unspecified), the Potency result in experiment [1] and in experiment [2] was “inactive” each time.

Take `C=C1CC2[C@]3(C)C(=C(O)C(=O)[C@@]2(C)[C@]2(C(=O)OC)C(=O)C(C)OC(=O)[C@@]12C)C(C)(C)C(=O)CC3O` (stereo partly specified): the Potency entry in experiment [1] and in experiment [2] was “inactive” in each case.

Regarding `CC1[C@@H](O)[C@@H](O)C2[C@]3(C)C(C[C@H]4OC(=O)[C@H](O)[C@]1(O)[C@@]24C)C(C)(O)C[C@H](O)[C@H]3O` (stereo partly specified), the Potency result in experiment [1] and in experiment [2] was “inactive” throughout.

For the compound `C[C@]12CC[C@@H]3c4ccc(O[C@@H]5O[C@H](C(=O)O)[C@@H](O)[C@H](O)[C@H]5O)cc4CC[C@H]3[C@@H]1CCC2=O`, the Potency entry in experiment [1] and in experiment [2] was “inactive” each time.

Regarding `C[C@H]1[C@H](C)CC[C@]2(C(=O)O)CC[C@]3(C)C(=CC[C@@H]4[C@@]5(C)C[C@@H](O)[C@H](O)[C@@](C)(CO)[C@@H]5CC[C@]43C)[C@H]12`, the Potency result in experiment [1] and in experiment [2] was “inactive” in each case.

In the case of `C/C1=C\C[C@H](O[C@@H]2O[C@H](CO)[C@@H](O)[C@H](O)[C@H]2O)/C(C)=C/[C@H]2OC(=O)[C@H](C)[C@@H]2CC1`, the Potency entry in experiment [1] and in experiment [2] was “inactive” throughout.

`CC(/C=C/C1(O)C2(C)COC1(C)CC(=O)C2)O[C@@H]1O[C@H](CO)[C@@H](O)[C@H](O)[C@H]1O` (stereo partly specified): the Potency result in experiment [1] and in experiment [2] was “inactive” each time.

On to `C[C@@H]1O[C@@H](O[C@@H]2[C@@H](O)[C@H](O[C@@H]3[C@@H](O)[C@@H](O)[C@H](O[C@H]4[C@H](OC(=O)[C@]56CCC(C)(C)C[C@H]5C5=CCC7[C@@]8(C)C[C@H](O)[C@H](O[C@@H]9O[C@H](C(=O)O)[C@@H](O)[C@H](O)[C@H]9O)[C@@](C)(CO)C8[C@H](O)C[C@@]7(C)[C@]5(C)CC6)OC[C@H](O)[C@@H]4O)O[C@H]3C)OC[C@H]2O)[C@H](O)[C@H](O)[C@H]1O` (stereo partly specified), for which the activity change, negative = viability loss in experiment [1] is -7.76% [at 9.23 µM]. For the same compound, in experiment [2], the activity change, negative = cell killing is -21.5% [at 9.23 µM].

Take `COC(=O)C1C(c2ccc(O)cc2)C(C(=O)OC)C1c1ccc(O)cc1` (stereo unspecified): the Potency entry in experiment [1] and in experiment [2] was “inactive” each time.

On to `C=C1CC[C@H]2[C@@](C)(CCC[C@@]2(C)C(=O)O)[C@@H]1CCC(C)CCO` (stereo partly specified), for which the Potency entry in experiment [1] and in experiment [2] was “inactive” in each case.

As to `C=C1CC23CCC4[C@@](C)(CCC[C@@]4(C)C(=O)O)C2CCC1C3` (stereo partly specified), the Potency entry in experiment [1] and in experiment [2] was “inactive” throughout.

With `O=c1ccn(C2OC(CO)C(O)C2O)c(=O)[nH]1` (stereo unspecified), the Potency result in experiment [1] and in experiment [2] was “inactive” throughout.

On to `CC1(C)CCCC2(C)C1C(O)C=C(CO)C2(O)C(=O)O` (stereo unspecified), for which the Potency entry in experiment [1] and in experiment [2] was “inactive” throughout.

As for `OC[C@H]1O[C@@H](OCCc2ccc(O)cc2)[C@H](O)[C@@H](O)[C@@H]1O`, the Potency entry in experiment [1] and in experiment [2] was “inactive” throughout.

In the case of `C[C@]1(OC(=O)/C=C/c2ccccc2)C[C@H](O)[C@]2(O)C=CO[C@@H](O[C@@H]3O[C@H](CO)[C@@H](O)[C@H](O)[C@H]3O)C12` (stereo partly specified), the Potency entry in experiment [1] and in experiment [2] was “inactive” in each case.

For `COc1cccc(-n2nc(C(=O)O)cc2-c2ccc(C3CCCCC3)c(Cl)c2)c1`, the Potency result in experiment [1] and in experiment [2] was “inactive” throughout.

In the case of `CO[C@@H]1CC[C@H](OC[C@]2(COC(=O)c3ccc(C)[nH]3)[C@H](OC(C)=O)CC[C@@]3(C)[C@@H]4CC=C(C)[C@@H](C5=C(O)C(=O)OC5O)[C@]4(C)CC[C@@H]32)O[C@H]1C` (stereo partly specified), the Potency result in experiment [1] and in experiment [2] was “inactive” in each case.

Regarding `COC(=O)C1=CO[C@@H](O[C@@H]2O[C@H](COC(=O)/C=C/c3cc(OC)c(O)c(OC)c3)[C@@H](O)[C@H](O)[C@H]2O)[C@@H]2C(CO)=CC[C@H]12`, the Potency result in experiment [1] and in experiment [2] was “inactive” each time.

Take `O=C(O)C[C@H]1CCC(=O)[C@@H]1C/C=C\CCOC1OC(CO)C(O)C(O)C1O` (stereo partly specified): the Potency result in experiment [1] and in experiment [2] was “inactive” in each case.

Turning to `CC1=C(CC(=O)O)c2cc(F)ccc2C1=Cc1ccc(S(C)(=O)=O)cc1`, the Potency entry in experiment [1] and in experiment [2] was “inactive” in each case.

On to `O=C(/C=C/c1ccc(O)cc1)OCC1=C[C@@H](O)[C@@H]2C=CO[C@@H](O[C@@H]3O[C@H](CO)[C@@H](O)[C@H](O)[C@H]3O)[C@H]12`, for which the Potency entry in experiment [1] and in experiment [2] was “inactive” throughout.

In the case of `CC1(C)CC[C@]2(C(=O)O)CC[C@]3(C)C(=CCC4[C@@]5(C)C[C@@H](O)[C@H](O)C(C)(C)C5CC[C@]43C)[C@@H]2[C@@H]1O` (stereo partly specified), the Potency result in experiment [1] and in experiment [2] was “inactive” throughout.

Consider `NC(=O)c1ccc(OCC2NC(=O)C3CCCN3C2=O)cc1` (stereo unspecified), for which the Potency entry in experiment [1] and in experiment [2] was “inactive” in each case.

Consider `C[C@@H]1O[C@@H](O[C@H]2[C@H](O[C@H]3CC[C@@]4(C)C(CC[C@]5(C)C4CC=C4C6CC(C)(C)CC[C@]6(C(=O)O[C@@H]6O[C@H](CO[C@@H]7O[C@H](CO)[C@@H](O[C@@H]8O[C@@H](C)[C@H](O)[C@@H](O)[C@H]8O)[C@H](O)[C@H]7O)[C@@H](O)[C@H](O)[C@H]6O)CC[C@]45C)[C@]3(C)CO)OC[C@H](O)[C@@H]2O)[C@H](O)[C@H](O)[C@H]1O` (stereo partly specified), for which the activity change, negative = viability loss in experiment [1] is -5.7% [at 9.23 µM]. Further, in experiment [2], the activity change, negative = cell killing was -6.93% [at 9.23 µM].

Consider `O=C(O)C[C@H](O)C[C@H](O)/C=C/c1c(C2CC2)nc2ccccc2c1-c1ccc(F)cc1`, for which the Potency in experiment [1] is 1.83 µM (active) and 1.18 µM (active); in experiment [2], 1.83 µM (active) and 934 nM (active).

`C[C@@H]1O[C@@H](O[C@H]2[C@H](O)[C@@H](C(=O)O)O[C@@H](O[C@H]3CC[C@@]4(C)C(CC[C@]5(C)C4CC=C4C6CC(C)(C)CC[C@]6(C(=O)O)CC[C@]45C)C3(C)C)[C@@H]2O[C@@H]2O[C@H](CO)[C@@H](O)[C@H](O)[C@H]2O)[C@H](O)[C@H](O)[C@H]1O` (stereo partly specified): the activity change, negative = viability loss in experiment [1] is -6.46% [at 9.23 µM]. Further, the activity change, negative = cell killing in experiment [2] is -4.73% [at 9.23 µM].

For the compound `CN1CC[C@@H](NC(=O)Nc2ccc(C#N)cc2)C[C@@H]1c1nc2ccccc2[nH]1`, the Potency entry in experiment [1] and in experiment [2] was “inactive” throughout.

Regarding `CCOC(=O)c1ccnc(CNCC(=O)N(CC)CCN(C)C)c1`, the Potency result in experiment [1] and in experiment [2] was “inactive” each time.

Take `C=C(C)[C@@H](C)[C@H]1O[C@]23C[C@]4(CO2)C(CCC2[C@@]5(C)CC[C@H](O[C@@H]6OC[C@H](O)[C@H](O[C@@H]7O[C@H](CO)[C@@H](O)[C@H](O)[C@H]7O)[C@H]6O[C@@H]6O[C@@H](CO)[C@H](O)[C@H]6O)C(C)(C)C5CC[C@]24C)C3[C@@](C)(O)[C@@H]1OC(C)=O` (stereo partly specified): the outcome in experiment [1] and in experiment [2] was “inactive [at 9.23 µM]” throughout.

For `C/C(=C\CCC(C)(O)c1ccc(C)cc1)C(=O)O` (stereo unspecified), the Potency entry in experiment [1] and in experiment [2] was “inactive” each time.

The values are drawn from PubChem BioAssay (NCATS).
